Compound activity (PubChem BioAssay)
HTR5A ag ctr – HTR5A agonism, opioid heterodimer counter-screen | hit rate 0.61% among 340,000 | HTR5A agonist assay, luminescence, cell-based | P47898 | activation, % at 9.3 µM; in the data active means activation mostly above about 9.5%, no sharp cut-off; inactive means mostly below about 7.6%
sPLA2-III inh – Blocks human group III sPLA2 activity; hit rate 0.56% among 370,000; Q9NZ20; QFRET BODIPY PC-A2 liposome hydrolysis, fluorescence; AID 743126; inhibition, % at 12.2 µM;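 active means inhibition above mean plus 3 SD of compounds lying within the high and low control bounds, cut at about 19% in these data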
Target sequence (Q9NZ20 whole entry, looked up): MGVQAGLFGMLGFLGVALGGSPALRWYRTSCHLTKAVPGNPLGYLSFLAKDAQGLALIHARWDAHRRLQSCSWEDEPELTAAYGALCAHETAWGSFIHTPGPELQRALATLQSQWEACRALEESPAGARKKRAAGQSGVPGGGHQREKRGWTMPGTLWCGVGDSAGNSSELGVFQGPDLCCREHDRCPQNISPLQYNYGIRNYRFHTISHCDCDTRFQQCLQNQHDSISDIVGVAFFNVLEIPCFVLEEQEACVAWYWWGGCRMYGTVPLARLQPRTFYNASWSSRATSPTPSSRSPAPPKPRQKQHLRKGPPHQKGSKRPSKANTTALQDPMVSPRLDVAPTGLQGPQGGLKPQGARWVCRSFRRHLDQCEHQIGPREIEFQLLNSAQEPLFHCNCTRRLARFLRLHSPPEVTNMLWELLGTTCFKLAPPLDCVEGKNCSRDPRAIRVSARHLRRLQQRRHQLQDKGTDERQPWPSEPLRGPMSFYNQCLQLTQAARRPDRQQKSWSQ
HTR5A inv ag – HTR5A inverse agonism, opioid heterodimer counter-screen; HTR5A cell line, luminescence; inhibition, % at 9.3 µM; hit rate 0.083% among 340,000; in the data active means inhibition mostly above about 23%, no sharp cut-off; inactive means mostly below about 18%
MOR-DOR inv ag – inverse agonists of human mu-delta opioid receptor heterodimerization; AID 504357; cell-based MOR-DOR heterodimer luminescence, inverse agonism; P35372+P41143; inhibition, % at 9.3 µM; hit rate 0.21% among 340,000; in the data active means inhibition above about 22%, passing the limit was not always enough
MOR-DOR ag-1 – agonists of human mu-delta opioid receptor heterodimerization. P35372+P41143. cells, OPRM1-OPRD1 heterodimerization, luminescence. activation, % at 9.3 µM. hit rate 0.3% among 340,000. AID 504326
m5-HT2A agonist – activates the mouse 5-HT2A serotonin receptor. AID 624169. CHO-K1 mHTR2A beta-arrestin complementation, luminescence; percent of 30 µM serotonin response. activation, % at 7.6 µM. hit rate 0.66% among 360,000;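 active means activation above a run cutoff, the mean activation of all tested compounds plus 3 SD, cut at about 14% in these data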
MOR-DOR ag-2 – promotes OPRM1-OPRD1 heterodimerization in HTR5A counter-screen; shares compounds with HTR5A ag ctr; U2OS counter-screen cells, complementation luminescence, 3 h; activation, % at 9.3 µM; hit rate 13% among 800; AID 504913
HTR5A ag confirm – HTR5A (human) agonism, confirmation; shares compounds with HTR5A ag ctr; HTR5A agonist cell assay, luminescence; activation, % at 9.3 µM; hit rate 17% among 800; AID 504915; in the data active means activation above about 17%
Hits are given with their value; . = inactive; / = no result given. A selection: hits, their analogues and other compounds. The true share with any hit is near 2.2%. Unless noted, no stated cut-off is given here; in the data, active means activation above about 18%; inactive means the rest.

SMILES	HTR5A ag ctr	sPLA2-III inh	HTR5A inv ag	MOR-DOR inv ag	MOR-DOR ag-1	m5-HT2A agonist	MOR-DOR ag-2	HTR5A ag confirm
COC(=O)c1cc(NC(=O)c2ccc(Cn3cc(Cl)cn3)o2)cc(C(=O)OC)c1	.	.	.	.	.	.	/	/
Cc1c(C(=O)Nc2ccncc2)sc2nc(-c3ccc(F)cc3)cn12	19.4	.	.	.	.	.	.	.
Cc1cc[n+](Cc2ccccc2)c(N)c1	14.4	.	.	.	.	.	54.9	.
CCOc1ccc(N(CC(=O)Nc2c(C)n(C)n(-c3ccccc3)c2=O)S(=O)(=O)c2cccs2)cc1	/	.	/	/	/	/	/	/
CCOc1ccc(-n2c(SCC(=O)Nc3ccc(CC)cc3)nc3n[nH]c(C)c3c2=N)cc1	17.4	.	.	.	.	.	.	.
Brc1ccccc1OCCNCc1ccccc1	.	.	.	.	.	.	/	/
CCCCN1CN2Cc3ccccc3C2CS1(=O)=O (stereo unspecified)	/	.	/	/	/	/	/	/
COC(=O)[C@]12CCCCC=C1N(Cc1ccc(OC)cc1)C(=O)[C@@H]2CC(=O)N1CCCC1	/	.	/	/	/	/	/	/
CNc1ccccc(-c2ccc3ccccc3n2)c1=O	15.2	.	.	.	.	.	.	38.8
O=C(NN1CCCCC1)c1cccc2ccccc12	.	.	.	.	.	.	/	/
COCc1cc(N2CCN(C(=O)OC(C)(C)C)C[C@@H]2C)ccc1N1CC[C@@H](O)C1	/	.	/	/	/	/	/	/
COc1ccc2cc(/C=N/NC(=O)CN(c3ccccc3OC)S(=O)(=O)c3ccccc3)c(Cl)nc2c1	/	.	/	/	/	/	/	/
CCN(CC)CCN(C(=O)c1ccc(S(=O)(=O)N(C)C2CCCCC2)cc1)c1nc2c(C)cccc2s1	.	.	.	.	.	.	/	/
COC(=O)C1=C(C)N(Cc2cccc(C(F)(F)F)c2)C(=NCC2CC2)NC1c1ccc(F)cc1 (stereo unspecified)	/	.	/	/	/	/	/	/
CCn1c(N2CCN(C(=O)NC3CCCCC3)CC2)nc2ccccc21	23.9	.	.	.	.	.	.	.
CCNC(=O)N(C)[C@H]1C[C@H]2c3[nH]c4cccc(-c5ccc6c(c5)OCO6)c4c3CCN2C[C@H]1[C@H](C)O	/	.	/	/	/	/	/	/
Cc1cc(=O)c(C(=O)O)nn1-c1ccccc1C(F)(F)F	15.4	.	.	.	.	.	.	.
O=C(COC(=O)c1cc(NS(=O)(=O)c2cccs2)ccc1O)Nc1ccccc1	.	.	.	.	.	.	/	/
CCN(C[C@H]1[C@@H](c2ccc(C3=CCCC3)cc2)[C@H](CO)N1Cc1ccccn1)S(=O)(=O)c1ccccc1[N+](=O)[O-]	/	.	/	/	/	/	/	/
CCn1nc(C(=O)OCC(=O)c2c[nH]c3ccccc23)c2ccccc2c1=O	.	.	.	.	.	.	/	/
C=CCc1cccc2cc(C(=O)N3CCN(C(=O)c4ccccc4)CC3)c(=O)oc12	16.3	.	.	.	.	.	.	.
CCOc1ccc(NC(=O)c2cc(=O)[nH]c3ccccc23)cc1	15.8	.	.	.	.	.	21.4	.
O=S(=O)(Cc1ccc(Cl)cc1)N1CCCCCC1	.	.	.	.	.	.	/	/
CCN(CC)C(CNC(=O)CSc1nnnn1-c1c(C)cccc1C)c1ccco1 (stereo unspecified)	20.0	.	.	.	.	.	.	29.4
Cc1ccc(S(=O)(=O)NN=C2C3CC4CC(C3)CC2C4)cc1	15.0	.	.	.	.	.	.	.
SMILES	HTR5A ag ctr	sPLA2-III inh	HTR5A inv ag	MOR-DOR inv ag	MOR-DOR ag-1	m5-HT2A agonist	MOR-DOR ag-2	HTR5A ag confirm
COc1cc(/C=C2/CC/C(=C/c3ccc(O)c(OC)c3)C2=O)ccc1O	23.5	.	.	.	.	.	.	.
CCCOc1ccc(C(=O)N2CCC(Oc3cccnc3)CC2)cc1	/	.	/	/	/	/	/	/
CCOc1cc(S(=O)(=O)N2CCCCCC2)ccc1F	20.4	.	.	.	.	.	.	.
Cc1ccc(Cl)cc1NC(=O)c1cc2ccccc2cc1O	22.2	.	.	.	.	.	.	.
CCOC(=O)CCSc1nc(-c2ccc3c(c2)OCO3)cc(C(F)(F)F)c1C#N	18.0	.	.	.	.	.	.	.
Cc1cccc(C(=O)Nc2nc3ncccn3c2-c2ccc(F)c(F)c2)c1	/	.	/	/	/	/	/	/
CCCCC1(Br)C(=O)N(c2ccccc2)N(c2ccccc2)C1=O	16.4	.	.	.	.	.	.	.
O=C(NC1CCN(Cc2ccccc2)CC1)c1cccc(S(=O)(=O)Nc2ccc(SC(F)F)cc2)c1	18.7	.	.	.	.	.	.	.
CN(Cc1ccccc1)S(=O)(=O)c1ccc2c(c1)n(C)c(=O)n2C	16.1	.	.	.	.	.	.	.
O=S(=O)(NCc1ccc(F)cc1)c1cccc(S(=O)(=O)N2CCOCC2)c1	19.6	.	.	.	.	.	.	.
O=C(CCc1ccccc1)N[C@H]1[C@@H](OC(=O)c2cccnc2)CCC[C@@]12C(=O)N(Cc1ccccc1)c1ccccc12	/	.	/	/	/	/	/	/
COc1cc(C(C(=O)NC2CCCCC2)N(C(=O)Cc2c[nH]c3ccccc23)c2ccccc2C)cc(OC)c1OC (stereo unspecified)	.	.	.	.	.	.	/	/
COc1ccc2[nH]c3c(c2c1)CCNC3(C)CCc1ccc(Cl)nc1 (stereo unspecified)	20.8	.	.	.	.	.	.	33.8
Cc1cccc(-n2c(-c3ccccc3)c[nH]c2=S)c1C	.	.	.	.	.	.	/	/
O=c1[nH]c(=O)n(C2OC(CO)C(O)C(O)C2O)cc1F (stereo unspecified)	/	.	/	/	/	/	/	/
CC1CN(c2ccccc2)CCN1C(=O)c1cc(COc2c(F)cccc2F)on1 (stereo unspecified)	14.5	.	.	.	.	.	.	86.6
COc1cccc2sc(N3CCN(C(=O)c4ccco4)CC3)nc12	18.7	.	.	.	.	.	18.9	.
O=C1C(Cl)=C(N2CCOCC2)C(=O)N1c1cccc(Cl)c1	.	.	.	.	.	.	/	/
CCCOn1nnnc1-c1ccccc1	20.5	.	.	.	.	.	535.2	.
Cc1cccn2c(Nc3ccccc3)c(-c3ccccn3)nc12	.	.	.	.	.	.	/	/
Cc1ccccc1NC(=S)NCc1ccccc1	.	.	.	.	.	.	/	/
CN1C(=O)c2cccc3c(S(=O)(=O)N4CCCC4C(=O)O)ccc1c23 (stereo unspecified)	17.2	.	.	.	.	.	.	.
CCN(CC)C(=O)CSc1nnc(-c2ccc(C(C)(C)C)cc2)n1Cc1ccco1	/	.	/	/	/	/	/	/
CC(=O)C1(C(=O)NC2CCCC2)CC(c2ccccc2C(F)(F)F)=NO1 (stereo unspecified)	/	.	/	/	/	/	/	/
COC(CNC(=O)[C@H](Cc1c[nH]c2ccccc12)NC1(C(=O)NC(c2ccccc2)c2ccccc2)CCCCC1)OC	/	.	/	/	/	/	/	/
Cn1cc(Cl)c(-c2n[nH]c(=S)n2-c2ccccc2)n1	.	.	.	.	.	.	/	/
Cc1ccc2c(c1)c1c(n2CC(O)CN2CCCCC2C)CCCC1 (stereo unspecified)	.	.	.	.	.	.	/	/
O=C(COc1ncnc2ccccc12)Nc1cc([N+](=O)[O-])ccc1F	19.2	.	.	.	.	.	.	.
C=CCn1c(CSCc2ccc(F)cc2)n[nH]c1=S	.	.	.	.	.	.	/	/
